Screening data: PubChem BioAssay, National Center for Advancing Translational Sciences (NCATS)
ALOX12 inh – Primary qHTS assay for inhibitors of human arachidonate 12S-lipoxygenase (ALOX12): Round 2; purified 12hLO, xylenol orange hydroperoxide absorbance; Potency, µM (top dose mostly 108 µM), actives largely listed as inhibitors; actives 1.1% (n = 580,000); AID 1671190, 2021
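Purified human 12hLO at 150 nM in 25 mM Hepes, 0.01% Triton X-100, pH 7.0, preincubated 15 min at room temperature with compound. Reaction started with 40 uM arachidonic acid, 30 min at room temperature. Hydroperoxide measured by Fe-xylenol orange, 573/405 nm absorbance ratio.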
VDR inh – Inhibitors of the vitamin D receptor (VDR): qHTS; Vitamin D3 receptor (Homo sapiens), P11473; VDR-SRC2-3 peptide fluorescence polarization, 2 h; Potency, µM, usual class: inhibitors; actives 0.93% (n = 400,000); AID 504847, 2011
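Measured by FP: displacement of SRC2-3 coactivator peptide from VDR by library compounds, following a two-hour ambient incubation.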
PLK1 PBD inh – qHTS for Inhibitors of PLK1-PDB (polo-like kinase 1 - polo-box domain): Primary Screen; Serine/threonine-protein kinase PLK1 (Homo sapiens), P53350; Potency, µM, actives largely listed as inhibitors; Plk1 PBD binding of FITC phosphopeptide, fluorescence polarization; actives 2.8% (n = 360,000); AID 720504, 2013; note: series mostly up to about 57 µM; nearly all actives have a fitted effect of over 65% in size
Target sequence (P53350 whole entry, looked up, the tested form may be a part): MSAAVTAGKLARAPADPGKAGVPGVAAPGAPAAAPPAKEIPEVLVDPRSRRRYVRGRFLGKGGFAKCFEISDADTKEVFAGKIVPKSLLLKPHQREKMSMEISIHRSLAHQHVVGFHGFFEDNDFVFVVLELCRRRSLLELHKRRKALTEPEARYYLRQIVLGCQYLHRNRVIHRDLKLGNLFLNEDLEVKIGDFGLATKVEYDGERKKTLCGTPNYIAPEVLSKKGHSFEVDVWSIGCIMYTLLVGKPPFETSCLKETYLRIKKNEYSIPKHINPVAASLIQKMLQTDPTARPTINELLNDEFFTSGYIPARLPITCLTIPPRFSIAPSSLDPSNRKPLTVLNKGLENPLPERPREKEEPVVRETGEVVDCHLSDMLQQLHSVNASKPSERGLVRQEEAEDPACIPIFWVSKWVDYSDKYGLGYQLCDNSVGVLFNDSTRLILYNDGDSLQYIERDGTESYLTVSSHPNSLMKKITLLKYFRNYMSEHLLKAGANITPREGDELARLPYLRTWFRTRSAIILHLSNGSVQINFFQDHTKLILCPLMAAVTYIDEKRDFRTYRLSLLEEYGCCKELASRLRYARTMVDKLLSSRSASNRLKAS
Sfp inh – qHTS Assay for Inhibitors of Bacillus subtilis Sfp phosphopantetheinyl transferase (PPTase) | actives 3.5% (n = 310,000) | Biochemical Sfp PPTase activity, qHTS | AID 1490, 2009 | Potency, µM, actives largely listed as inhibitors | 4'-phosphopantetheinyl transferase ffp (Bacillus subtilis), Q9F4F7;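 note: the enzyme is Sfp with the accession as filed and its product quenches rhodamine fluorescence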
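After 15 min at room temperature with compound, 15 nM Sfp received 5 uM rhodamine-CoA plus 12.5 uM BHQ-2-ybbR (50 mM Hepes pH 7.6, 10 mM MgCl2). Rate came from the fluorescence difference over 30 min, ex 525/em 598 nm.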
Numbers stand for hits; i = inactive; ? = inconclusive; nt = not tested or not shown. Hits are enriched below; roughly 4.2% of the tested compounds scored in any of these assays. Calls come from the whole dose curve; as a rule, active = well fitted curve in the direction sought with a large enough effect; inconclusive = small, poorly fitted or top-dose-only effect, or another doubt; inactive = no such curve, though single readings can be large; an effect the other way counts as inactive or inconclusive.

SMILES	ALOX12 inh	VDR inh	PLK1 PBD inh	Sfp inh
S=C(NCCc1ccccc1)N/N=C/c1ccccc1Br	35µM	nt	nt	nt
CC(C)OCCCNC(=O)[C@H]1CN(Cc2ccccc2)C[C@H]1C(=O)O	i	nt	nt	nt
CC(C)(Oc1ccc(Cl)cc1)C(=O)NC1=NN(c2ccccc2)C(=O)C1	50.1µM	i	i	i
O=C(CN1CCCC1)Nc1c2c(nc3ccccc13)N(Cc1ccccc1)CC2	?	i	i	14µM
Cc1ccc(S(=O)(=O)NC(=O)NCc2ccc(F)cc2)cc1	i	i	i	i
CC1(C)Cc2[nH]c(=S)c(C#N)cc2CO1	i	?	17µM	10µM
Cc1cccc(-n2ccnc2SCC(=O)Nc2nccs2)c1C	i	i	26.7µM	i
CCCNC(=O)CSc1nnc(-c2ccco2)n1C	i	i	2.67µM	i
CCCn1c(=O)c2c(nc3n2CCN3Cc2ccco2)n(C)c1=O	i	i	i	i
COc1ccc(NC(=O)c2ccc(-c3ccc(-c4noc(C)n4)cc3C)cc2)cc1N1CCN(C)CC1	?	i	i	31.6µM
Cc1ccc(NC(=S)NNc2ccc(C(=O)O)cc2[N+](=O)[O-])cc1C	1.4µM	i	?	nt
COc1ccc(CN2C[C@H](Sc3nc4ccccc4[nH]3)C[C@H]2C(=O)N2CCCN(C)CC2)cc1C	i	nt	nt	nt
Cc1cccc(C)c1NC(=O)COC(=O)c1ccccc1[N+](=O)[O-]	i	i	i	i
O=C(c1ccc(-c2nc3ccccc3s2)o1)N1CCN(c2ccccc2O)CC1	i	i	i	i
Cc1cccc2nc(CSCc3ccco3)cn12	i	i	?	31.6µM
O=C(Nc1ccc(C(=O)N2CCN(c3ccccc3F)CC2)cc1)C1=CSCCO1	i	i	i	i
O=C(c1ccc2ncsc2c1)N1CCN(C(=O)c2cccs2)CC1	i	nt	nt	nt
O=C(Nc1nc2ccc(F)cc2s1)c1nc(S(=O)(=O)Cc2ccccc2)ncc1Cl	i	?	nt	nt
CC(=O)NC1(C)CCN(Cc2cccc(-c3cccc(Cl)c3)c2)C1 (configuration not stated)	40µM	nt	nt	nt
O=C(NCCO)c1cc2cc(Cl)cc(Cl)c2oc1=O	?	?	13µM	35µM
Cc1cn(CC2COC(C)(C)O2)c(=O)[nH]c1=O (configuration not stated)	i	i	6µM	i
C[n+]1c(-c2ccccc2)cc2c(=Cc3ccc([N+](=O)[O-])cc3)c3ccccc3n21	16µM	?	2.1µM	nt
COc1cccc(N2CCN(C(=O)c3ccc(=O)oc3)CC2C)c1 (configuration not stated)	i	i	i	35.5µM
CC(C)c1ccccc1NC(=O)COC(=O)Cc1cccc(C(F)(F)F)c1	i	?	27µM	i
COc1cc(CNCc2ccco2)ccc1OCc1ccccc1	i	i	i	i
SMILES	ALOX12 inh	VDR inh	PLK1 PBD inh	Sfp inh
CSc1ccc(CCNS(=O)(=O)c2c(C)[nH]c(C)c2C(=O)N2CCCCC2)cc1	i	i	i	i
Cc1ccc(C(=O)Oc2ccc(/C=N/NC(N)=O)cc2)cc1	i	i	i	i
CN(NC(=S)Nc1ccc(OC(F)F)cc1)C(=S)Nc1ccc(OC(F)F)cc1	i	i	i	i
O=C(Nc1ccc(S(=O)(=O)N2CCCCC2)cc1)c1ccccc1Cl	i	i	30µM	i
CC(=O)Nc1ccc(NC(=O)C/C(C)=N/NC(=O)COc2cc(C)c(Br)cc2Br)cc1	i	i	i	i
Cc1cccnc1Nc1nc(-c2ccc(O)cc2O)cs1	i	i	18.9µM	44.7µM
COc1ccc(-c2cc(-c3ccccc3)nc(SC(C)C(=O)O)c2C#N)cc1 (configuration not stated)	i	?	26.7µM	i
COc1cc(/C=N/NC(=O)c2nonc2C)ccc1O	i	i	i	i
Cc1ccc(-n2c(O)c(/C=N/Nc3ccc(S(=O)(=O)N4CCOCC4)cc3[N+](=O)[O-])c3ccccc3c2=O)c(C)c1	i	?	?	i
Cc1cccc(N2CCN(Cc3nc(-c4cccc(Oc5ccccc5)c4)oc3C)CC2)n1	i	i	i	i
CSc1ccc(CCNC(=O)CCCn2c(=O)c3cccn3c3ccccc32)cc1	i	i	nt	nt
CCOc1cc2[nH]c(=O)n(CCCCC(=O)N3CCN(c4ccccc4)CC3)c(=O)c2cc1OCC	i	i	nt	nt
N#Cc1c(NC(=O)c2cnccn2)sc2c1CCCC2	i	i	26.7µM	25.1µM
COc1ccc(CCNC(=O)CN2C(=O)NC3(CCc4ccccc43)C2=O)cc1 (configuration not stated)	i	i	i	nt
O=C(O)c1ccccc1Nc1ccc([N+](=O)[O-])cc1C(=O)O	i	i	i	i
O=C(NC1(c2ccccc2)CCC1)c1ccccc1C(F)(F)F	i	nt	nt	nt
COc1cccc(-c2nc(NCc3cccs3)c3ccccc3n2)c1	?	50µM	nt	i
CC(=O)Nc1ccc(/C(N=Nc2ccccc2)=N/N=C(N)N)cc1	39.8µM	?	i	nt
O=C(CN(C(=O)CCC(=O)Nc1nccs1)c1ccccc1F)NCc1ccccc1	i	i	i	i
CC1(C)OC(=O)C(=C2CCCN2)C(=O)O1	i	i	i	i
NC(N)=NCc1ccc(CN2CCCC2)cc1	45µM	nt	nt	nt
O=C(Nc1ccc(Cl)cc1)N1CCC(N2CC3CCCN3C2=O)CC1 (configuration not stated)	i	nt	nt	nt
CC(=O)NC1(C)CCCN(c2ccc(OC(F)(F)F)cc2)C1 (configuration not stated)	i	nt	nt	nt
Cc1ccnc(N=O)c1	?	i	11µM	nt
CCOC(=O)c1c(-c2ccccc2)csc1NC(=O)C(C)NCCCN1CCOCC1 (configuration not stated)	i	i	i	40µM
SMILES	ALOX12 inh	VDR inh	PLK1 PBD inh	Sfp inh
CCN(C)C(C)C(=O)N1CCC(Oc2ccccc2C)(C(=O)O)CC1 (configuration not stated)	i	nt	nt	nt
COc1ccccc1/C=N/NC(=O)c1ccc(-c2ccccc2)cc1	i	i	30µM	i
COC(=O)[C@@H](Cc1cccnc1)NC(=O)[C@H]1CN(S(=O)(=O)c2ccccc2)CCN1C(=O)NC(C)C	i	nt	nt	nt
CCc1cc(=O)n(CC(=O)Nc2cc(Cl)ccc2OC)c(N2CCOCC2)n1	i	nt	nt	nt
COC(=O)c1cc(NC(=O)c2c(Cl)cnn2C)cc(C(=O)OC)c1	i	i	i	i
COc1ccc(N2C(S)=C(C#N)C(=O)NC2c2ccc(OC)c(OC)c2)cc1 (configuration not stated)	i	40µM	i	22µM
CN(C)c1nc(=NCc2ccco2)ss1	nt	28µM	2.7µM	0.5µM
COc1ccc(C(C(=O)NCc2ccccc2)n2c(=O)c(-c3ccco3)nc3ccccc32)cc1 (configuration not stated)	40µM	nt	i	nt
